Measurements published in PubChem BioAssay AID463173 (ICCB-Longwood Screening Facility, Harvard Medical School, 2010).
Hit rate of the full screen: of about 52,000 compounds, about 1,700 (3.3%) were called active. For the sample, actives were picked, then their nearest neighbours and some compounds at random. Values without a mark were called inactive. Cut-off read from the data, not from the text of the source: active = survival mostly below about 52% (no sharp cut-off); inactive = mostly above about 56%.

These molecules were tested on Wild type (assay: growth inhibition of S. aureus wild type versus tarO mutant, primary screen, teichoic acid synthesis inhibitors, RN4220, OD600 (AID 463173)). Conditions: S. aureus RN4220 wild type/DeltatarO growth, OD600, 18 h, hits give low values, screened at 18.75 µg/mL (by protocol).

Going from `COc1ccccc1CNC(=O)CC(c1ccc(C)cc1)N1Cc2ccccc2C1=O` (centres undefined) to `Cc1ccc(-c2ccc(=O)n(CC(=O)NCCc3ccccc3)n2)cc1`, the survival rises from 60% to 65%.

Going from `CC(C)(C)c1cc(-c2ccccc2)n[nH]1` to `COCCCNc1cc(C)nc2ccccc12`, the survival falls from 132% to 121%.

Compared with `CN(C)c1ccc(NC(=O)CSc2nc3ccsc3c(=O)n2CCCCCC(=O)O)cc1`, `CCn1cc2nc(SCc3ccc(F)cc3)n(CCc3ccccc3)c(=O)c2n1` is higher in survival: 70% for the first, 77% for the second.

Compared with `Cc1ccc(-c2ccc(=O)n(CC(=O)NCCc3ccc(Cl)cc3)n2)cc1`, `Cn1nnnc1SCCNCc1ccc(OCc2ccc(Cl)cc2)cc1` is lower in survival: 73% for the first, 68% for the second.

First: C=CCn1c(=O)[nH]c(=O)n(CC=C)c1=O
Second: COc1cc2c(cc1NS(=O)(=O)c1cccc(C#N)c1)n(C)c(=O)n2C
The survival of the first is higher: 111% for the first, 76% for the second.

Compared with `COc1ccc2c(Sc3ccccc3)c(C(=O)NCc3ccc(OC(C)C)cc3)[nH]c2c1`, `COc1ccc(CNC(=O)c2cnc3cc(C)ccn3c2=O)cc1` is lower in survival: 125% for the first, 85% for the second.

Compared with `COc1cc(CNCCSc2nnnn2C)ccc1OCc1ccccc1C`, `COc1cc(CNCCSc2nnnn2C)ccc1OCc1c(F)cccc1Cl` is higher in survival: 68% for the first, 73% for the second.

Going from `CCOc1ccc(CNCCSc2nnnn2C)cc1OC` to `COc1cc(CNCCSc2nnnn2C)cc(Cl)c1OCc1ccccc1`, the survival falls from 72% to 59%.

Going from `Cn1nnnc1SCCNCc1ccccc1OCc1ccc(Cl)cc1Cl` to `CCOC(=O)c1c(-c2ccccc2)csc1NC(=O)c1nc(SCC)ncc1Cl`, the survival rises from 56% to 97%.

`COCCNC(=O)c1ccc(-c2nc(CN3CCc4ccccc43)c(C)o2)cc1` and `COCCCNC(=O)c1ccc2c(c1)N(Cc1ccccc1)C(=O)c1ccccc1S2` are the same in survival: 75% for the first, 75% for the second.

Compared with `NS(=O)(=O)c1ccc(CCNC(=O)c2ccc3nc(Cc4ccccc4)oc3c2)cc1`, `Cc1ccc(OC(=O)CSc2nnc(CNC(=O)c3ccccc3)o2)cc1` is higher in survival: 81% for the first, 87% for the second.

Compared with `CCn1cc(C(=O)O)c(=O)c2cc(F)c(N3CCN(C(=O)c4ccccc4F)CC3)cc21`, `Cc1ccc(Cl)cc1N1CCN(C(=O)c2cc(S(=O)(=O)N3CCCC3)c[nH]2)CC1` is higher in survival: 54% for the first, 77% for the second.

First: CC(C)CC(=O)NCC(c1ccc2c(c1)OCO2)N1CCN(c2ccccc2)CC1 (centres undefined)
Second: Cc1ccccc1CN1CCCN(CC(=O)Nc2ccc3c(c2)OCCO3)S1(=O)=O
The survival of the first is higher: 77% for the first, 72% for the second.

First: COC(=O)c1cc(S(=O)(=O)N2CCN(c3ccc(OC)cc3)CC2)c[nH]1
Second: COc1ccccc1CNC(=O)CN1C(=O)CSc2ccc(S(=O)(=O)N3CCCCC3)cc21
The survival of the first is higher: 85% for the first, 83% for the second.

Compared with `COc1ccc(-n2ncc(C(=O)N3CCc4ccccc4C3)c2C2CCN(C(=O)OC(C)(C)C)CC2)cc1`, `COc1ccc(N2CC3=C(C2=O)C(c2ccc(Br)cc2)NC(=O)N3C)cc1` (centres undefined) is higher in survival: 63% for the first, 156% for the second.

Compared with `CCOC(=O)c1c(-c2ccc(C)cc2)csc1NC(=O)c1nc(SC(C)C)ncc1Cl`, `CCOC(=O)c1c(-c2ccc(C)cc2)csc1NC(=O)c1nc(SCC)ncc1Cl` is lower in survival: 85% for the first, 78% for the second.

First: CCCSc1ncc(Cl)c(C(=O)Nc2scc(-c3ccc(C)cc3)c2C(=O)OCC)n1
Second: CCc1ccccc1N(C)C(=O)c1cc2c(s1)-c1c(C)cccc1OC2
The survival of the first is higher: 87% for the first, 69% for the second.

First: CCc1nn(CC(=O)NCC(C)c2ccccc2)c(=O)c2cc3c(OC)cccc3n12 (centres undefined)
Second: COc1cc2c(cc1OC)n(CC(=O)c1cccc(Cl)c1)c(=O)n1nc(CCn3nc(C)cc3C)nc21
The survival of the first is higher: 89% for the first, 74% for the second.

Going from `Cc1ccccc1SCC(=O)O` to `Cc1cccc(C)c1OC(=O)CSc1nnc(-c2cccs2)o1`, the survival falls from 106% to 83%.

Compared with `O=C(c1cc(-c2ccccc2)on1)N1CCCc2ccccc21`, `Cc1cc(N2CCCCC2)nc2ccc(NC(=O)c3cccc(F)c3)cc12` is lower in survival: 114% for the first, 46% for the second.

First: CCN1CCN(c2cc(C)c3cc(NC(=O)c4cccc(Cl)c4)ccc3n2)CC1
Second: Cc1ccc(NC(=O)Nc2ccc3nc(N4CCN(C)CC4)cc(C)c3c2)cc1C
The survival of the first is lower: 57% for the first, 73% for the second.

First: CCOc1cc(C(=O)Nc2ccc3nc(N4CCN(C)CC4)cc(C)c3c2)cc(OCC)c1OCC
Second: Cc1ccc(NC(=O)CCc2c(C)nn(-c3ccc(N4CCCCC4)nn3)c2C)cc1F
The survival of the first is lower: 134% for the first, 146% for the second.

First: CCOC(=O)C(C)NC(=O)c1c(C)oc2ncn(CC(C)C)c(=O)c12 (centres undefined)
Second: COc1ccc(CCNC(=O)c2cc3c(s2)-c2c(C)cccc2OC3)c(OC)c1
The survival of the first is lower: 72% for the first, 103% for the second.

Compared with `COc1ccc(NC(=O)c2cc3c(s2)-c2c(C)cccc2OC3)c(OC)c1`, `Cc1cccc2c1-c1sc(C(=O)N(C)c3cccc(C(F)(F)F)c3)cc1CO2` is lower in survival: 78% for the first, 24% for the second.

In the case of `Cc1ccc(CCNC(=O)Cn2nc(-c3ccc(C)cc3)ccc2=O)cc1`, the survival is reported as -3% (active).
For `CCOc1cc(CNCCSc2nnnn2C)cc(Cl)c1OCc1ccc(Cl)cc1`, the survival was -2% (active).
In the case of `COc1cc(CNCCSc2nnnn2C)ccc1OCc1ccc(Cl)cc1Cl`, the survival is reported as 0% (active).
For `CCOc1cc(CNCCSc2nnnn2C)ccc1OCc1ccc(Cl)cc1Cl`, the survival was -5% (active).
With `COC(=O)c1cc(S(=O)(=O)N2CCN(c3cc(Cl)ccc3C)CC2)c[nH]1` the survival was 8% (active).
With `CCCS(=O)(=O)c1ncc(Cl)c(C(=O)Nc2scc(-c3ccccc3)c2C(=O)OCC)n1` the survival was 4% (active).
With `CCOC(=O)c1c(-c2ccccc2)csc1NC(=O)c1nc(S(=O)(=O)CC)ncc1Cl` the survival was 2% (active).
With `Cc1cc(N2CCCCC2)nc2ccc(NC(=O)c3cccc(Cl)c3)cc12` the survival was -2% (active).
With `Cc1cc(N2CCN(C)CC2)nc2ccc(NC(=O)c3ccc(C(C)(C)C)cc3)cc12` the survival was -20% (active).
For `Cc1cccc2c1-c1sc(C(=O)N(C)c3cccc(Cl)c3)cc1CO2`, the survival was 0% (active).
In the case of `COc1ccc(N(C)C(=O)c2cc3c(s2)-c2c(C)cccc2OC3)c(OC)c1`, the survival is reported as 12% (active).
